Holding throughout (experiment): log2 fold change, soluble protein after heating vs DMSO (PISA); higher = thermal stabilisation; K562 lysate, 10 uM; active = over 0.2 and 3.5 SD of the protein, either way, in both replicates (recomputed)
Compound in assay [1]: Cc1sc2c(c1C)C(c1ccc(Cl)cc1)=N[C@@H](CC(=O)OC(C)(C)C)c1nnc(C)n1-2
The gist of the method:
(§1)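 Pellets of K562 cells were dounce-homogenised in PBS pH 7.4 with 1 mM MgCl2, and the crude extract was held at 1 mg/mL protein for a 30 min treatment with 10 μM compound. Aliquots were heated for 3 min over 48°C-58°C and pooled before NP-40 was added to 0.5% at 4°C. The supernatant from 21,000xg for 90 min was quantified by TMTpro 16plex LC-MS/MS with channel sums equalised. Values are reported from duplicates as log-two fold change in thermal stability relative to solvent controls.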

Compound in assay [2]: c1ccc([C@@H]2C[C@H]2NC2CCNCC2)cc1
The gist of the method: as §1

Compound in assay [3]: CC1=C2C(=CC=C1)N=C(N(C2=O)C3=CC=CC=C3C)CN4C=NC5=C(N=CN=C54)N
The gist of the method: as §1

Compound in assay [4]: C1=CC=C(C=C1)[C@H](COC2=CC3=C(C=C2)NC(=O)N3)NC(=O)C4=CC=CN(C4=O)CC5=CC(=C(C=C5)F)F
The gist of the method: as §1

Compound in assay [5]: CC1=C(SC2=C1C(=N[C@H](C3=NN=C(N32)C)CC(=O)N)C4=CC=C(C=C4)Cl)C
The gist of the method: as §1

Of roughly 8,800 targets only a part is listed; those with a hit were picked by preference. About 0.5% of all pairs of compound and target were hits. Values without a mark were called inactive.

Chain of UniProt Q9NWR8 (Q9NWR8 whole entry, looked up): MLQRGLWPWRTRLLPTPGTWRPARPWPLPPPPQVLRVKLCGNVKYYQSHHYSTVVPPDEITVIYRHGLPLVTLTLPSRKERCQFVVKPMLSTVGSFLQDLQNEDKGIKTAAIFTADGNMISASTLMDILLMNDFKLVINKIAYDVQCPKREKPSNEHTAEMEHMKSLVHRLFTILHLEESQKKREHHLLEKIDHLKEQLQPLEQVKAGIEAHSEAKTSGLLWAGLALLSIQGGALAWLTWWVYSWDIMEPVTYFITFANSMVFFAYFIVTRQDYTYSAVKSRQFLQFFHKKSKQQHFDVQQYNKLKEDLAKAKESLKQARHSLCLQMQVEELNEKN
Chain of UniProt P01116 (P01116 whole entry, looked up): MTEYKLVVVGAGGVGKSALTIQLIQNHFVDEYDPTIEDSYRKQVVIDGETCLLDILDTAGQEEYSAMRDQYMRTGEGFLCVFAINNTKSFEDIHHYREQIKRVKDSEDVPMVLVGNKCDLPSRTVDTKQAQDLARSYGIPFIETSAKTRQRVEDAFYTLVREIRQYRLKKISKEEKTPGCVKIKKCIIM
Chain of UniProt Q71SY5 (Q71SY5 whole entry, looked up): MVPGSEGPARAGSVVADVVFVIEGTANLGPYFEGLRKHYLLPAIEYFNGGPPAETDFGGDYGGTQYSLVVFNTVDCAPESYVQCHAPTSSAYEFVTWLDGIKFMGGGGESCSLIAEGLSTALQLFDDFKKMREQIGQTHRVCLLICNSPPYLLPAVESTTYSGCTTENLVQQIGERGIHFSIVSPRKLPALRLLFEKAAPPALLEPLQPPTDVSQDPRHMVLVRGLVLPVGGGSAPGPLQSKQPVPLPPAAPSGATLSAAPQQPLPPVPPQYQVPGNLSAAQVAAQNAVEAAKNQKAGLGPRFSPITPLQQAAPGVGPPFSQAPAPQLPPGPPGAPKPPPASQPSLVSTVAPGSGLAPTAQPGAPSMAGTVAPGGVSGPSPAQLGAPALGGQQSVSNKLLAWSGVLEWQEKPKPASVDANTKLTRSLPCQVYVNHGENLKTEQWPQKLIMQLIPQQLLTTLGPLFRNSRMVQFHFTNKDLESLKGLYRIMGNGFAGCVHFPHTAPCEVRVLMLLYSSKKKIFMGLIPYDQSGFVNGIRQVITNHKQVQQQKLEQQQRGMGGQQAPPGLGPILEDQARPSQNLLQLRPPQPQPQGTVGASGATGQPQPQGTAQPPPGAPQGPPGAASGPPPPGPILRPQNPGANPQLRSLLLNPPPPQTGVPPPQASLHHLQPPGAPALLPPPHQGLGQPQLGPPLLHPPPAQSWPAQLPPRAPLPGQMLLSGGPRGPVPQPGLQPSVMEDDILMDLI
Chain of UniProt Q8WXB1 (Q8WXB1 whole entry, looked up): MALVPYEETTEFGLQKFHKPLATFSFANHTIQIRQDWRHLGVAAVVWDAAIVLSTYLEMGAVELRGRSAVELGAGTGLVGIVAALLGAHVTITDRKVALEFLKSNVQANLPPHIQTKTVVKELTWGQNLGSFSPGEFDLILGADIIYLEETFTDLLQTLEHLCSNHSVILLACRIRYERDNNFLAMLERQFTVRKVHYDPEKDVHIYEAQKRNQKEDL
Chain of UniProt Q08380 (Q08380 whole entry, looked up): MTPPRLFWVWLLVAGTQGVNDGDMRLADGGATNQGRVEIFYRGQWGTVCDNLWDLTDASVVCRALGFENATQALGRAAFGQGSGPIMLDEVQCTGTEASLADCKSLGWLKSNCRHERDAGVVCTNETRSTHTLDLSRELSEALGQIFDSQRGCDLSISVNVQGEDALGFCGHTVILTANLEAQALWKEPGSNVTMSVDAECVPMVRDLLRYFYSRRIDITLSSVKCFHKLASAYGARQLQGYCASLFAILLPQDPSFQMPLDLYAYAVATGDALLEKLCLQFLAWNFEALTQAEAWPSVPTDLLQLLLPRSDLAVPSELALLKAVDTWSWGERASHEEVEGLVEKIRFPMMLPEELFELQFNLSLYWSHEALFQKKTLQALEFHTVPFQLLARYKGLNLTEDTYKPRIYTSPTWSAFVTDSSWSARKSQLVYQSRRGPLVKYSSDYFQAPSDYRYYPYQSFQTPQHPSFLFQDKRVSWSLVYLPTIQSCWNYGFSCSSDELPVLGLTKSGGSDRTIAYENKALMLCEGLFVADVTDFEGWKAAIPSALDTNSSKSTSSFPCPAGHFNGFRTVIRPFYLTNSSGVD
Chain of UniProt O75970 (O75970 whole entry, looked up): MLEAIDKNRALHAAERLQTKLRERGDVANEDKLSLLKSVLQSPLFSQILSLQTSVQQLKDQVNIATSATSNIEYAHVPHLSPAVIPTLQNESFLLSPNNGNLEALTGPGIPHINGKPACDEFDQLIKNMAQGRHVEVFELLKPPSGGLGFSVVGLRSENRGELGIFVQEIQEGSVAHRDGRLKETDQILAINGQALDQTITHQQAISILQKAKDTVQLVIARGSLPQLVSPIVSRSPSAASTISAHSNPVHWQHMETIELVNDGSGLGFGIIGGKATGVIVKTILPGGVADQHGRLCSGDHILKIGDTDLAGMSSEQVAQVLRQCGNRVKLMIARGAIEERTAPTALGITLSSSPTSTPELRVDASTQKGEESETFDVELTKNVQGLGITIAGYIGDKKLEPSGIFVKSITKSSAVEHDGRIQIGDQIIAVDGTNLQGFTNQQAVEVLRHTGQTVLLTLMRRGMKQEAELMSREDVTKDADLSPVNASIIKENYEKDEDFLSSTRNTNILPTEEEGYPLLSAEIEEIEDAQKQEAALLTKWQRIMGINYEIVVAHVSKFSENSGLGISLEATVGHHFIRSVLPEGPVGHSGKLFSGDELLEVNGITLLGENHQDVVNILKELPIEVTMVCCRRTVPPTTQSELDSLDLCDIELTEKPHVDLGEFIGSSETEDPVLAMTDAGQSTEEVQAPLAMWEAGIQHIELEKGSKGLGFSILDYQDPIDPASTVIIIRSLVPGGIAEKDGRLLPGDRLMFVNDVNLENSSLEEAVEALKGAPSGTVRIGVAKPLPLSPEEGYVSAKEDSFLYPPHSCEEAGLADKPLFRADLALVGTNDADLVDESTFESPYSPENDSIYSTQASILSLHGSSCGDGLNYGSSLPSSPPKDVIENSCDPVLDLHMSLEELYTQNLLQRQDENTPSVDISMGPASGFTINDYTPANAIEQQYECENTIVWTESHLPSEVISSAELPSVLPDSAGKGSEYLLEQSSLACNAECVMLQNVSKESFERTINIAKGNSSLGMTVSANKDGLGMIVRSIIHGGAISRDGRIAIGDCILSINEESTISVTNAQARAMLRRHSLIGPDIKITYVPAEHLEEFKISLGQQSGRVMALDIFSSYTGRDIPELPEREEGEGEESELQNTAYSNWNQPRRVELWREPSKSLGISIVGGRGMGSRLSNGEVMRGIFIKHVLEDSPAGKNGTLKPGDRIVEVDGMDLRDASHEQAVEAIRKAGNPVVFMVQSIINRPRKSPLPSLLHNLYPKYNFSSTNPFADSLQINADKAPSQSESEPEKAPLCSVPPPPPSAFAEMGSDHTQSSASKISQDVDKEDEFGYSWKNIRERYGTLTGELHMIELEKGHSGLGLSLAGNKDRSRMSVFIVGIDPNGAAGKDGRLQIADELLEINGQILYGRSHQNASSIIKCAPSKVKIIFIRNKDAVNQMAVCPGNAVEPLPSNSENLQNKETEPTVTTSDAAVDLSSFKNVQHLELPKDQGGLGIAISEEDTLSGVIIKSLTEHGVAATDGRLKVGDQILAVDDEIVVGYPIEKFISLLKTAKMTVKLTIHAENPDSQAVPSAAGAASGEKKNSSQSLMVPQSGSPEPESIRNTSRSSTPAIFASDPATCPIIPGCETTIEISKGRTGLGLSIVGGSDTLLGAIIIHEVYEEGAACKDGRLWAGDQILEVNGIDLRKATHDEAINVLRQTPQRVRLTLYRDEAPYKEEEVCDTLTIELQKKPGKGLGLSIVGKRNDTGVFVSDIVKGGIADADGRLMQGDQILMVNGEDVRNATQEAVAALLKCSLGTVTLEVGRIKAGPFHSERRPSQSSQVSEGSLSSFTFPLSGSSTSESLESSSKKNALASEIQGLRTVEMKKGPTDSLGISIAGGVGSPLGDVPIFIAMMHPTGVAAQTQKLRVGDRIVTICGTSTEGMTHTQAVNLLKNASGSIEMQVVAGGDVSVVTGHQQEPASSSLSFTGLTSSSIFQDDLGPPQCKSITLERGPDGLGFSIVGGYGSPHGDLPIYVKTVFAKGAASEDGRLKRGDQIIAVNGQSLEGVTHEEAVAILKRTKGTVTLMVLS
Chain of UniProt Q16553 (Q16553 whole entry, looked up): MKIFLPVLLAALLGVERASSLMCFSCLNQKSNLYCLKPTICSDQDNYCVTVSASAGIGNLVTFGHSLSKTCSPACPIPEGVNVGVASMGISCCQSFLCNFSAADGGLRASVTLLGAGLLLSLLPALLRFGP
Chain of UniProt O00139 (O00139 whole entry, looked up): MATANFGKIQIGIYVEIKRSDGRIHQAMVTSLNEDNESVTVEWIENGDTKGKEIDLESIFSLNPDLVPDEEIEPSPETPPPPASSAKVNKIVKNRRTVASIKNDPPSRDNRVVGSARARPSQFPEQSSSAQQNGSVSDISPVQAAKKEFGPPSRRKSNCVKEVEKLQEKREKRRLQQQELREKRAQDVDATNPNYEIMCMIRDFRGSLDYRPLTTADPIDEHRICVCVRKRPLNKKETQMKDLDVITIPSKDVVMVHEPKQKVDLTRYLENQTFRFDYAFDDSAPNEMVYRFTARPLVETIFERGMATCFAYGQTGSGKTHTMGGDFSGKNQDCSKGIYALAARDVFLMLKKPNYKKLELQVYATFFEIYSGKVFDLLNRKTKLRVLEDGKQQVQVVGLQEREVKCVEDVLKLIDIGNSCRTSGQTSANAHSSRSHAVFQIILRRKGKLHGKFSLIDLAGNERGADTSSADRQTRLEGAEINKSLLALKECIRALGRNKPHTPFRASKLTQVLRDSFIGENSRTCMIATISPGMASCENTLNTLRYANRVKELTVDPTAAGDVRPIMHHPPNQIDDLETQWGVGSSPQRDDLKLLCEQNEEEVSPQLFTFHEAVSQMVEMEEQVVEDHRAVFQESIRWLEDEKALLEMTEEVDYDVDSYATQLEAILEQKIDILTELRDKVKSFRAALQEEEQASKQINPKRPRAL

On to KIF18B (UniProt Q86Y91), for which the log2 fold change in assay [1] is -0.083.

Take MRC2 (UniProt Q9UBG0): the values for the log2 fold change in assay [1] and in assay [2] were 0.209 and -0.084, respectively.

As for KIF2A isoform 2 (UniProt O00139), the log2 fold change in assay [2] is 0.326.

With MPDZ (UniProt O75970), the log2 fold change in assay [3] was -0.024; in assay [1] it was -0.159; in assay [2], -0.09.

MCUB (UniProt Q9NWR8): the log2 fold change in assay [4] was 0.097; in assay [5], -0.171; in assay [1], 0.044; in assay [2], 0.205.

Regarding KRAS (UniProt P01116), the log2 fold change in assay [3] is 0.088; in assay [1] it was 0.016; in assay [2] it was -0.092.

Take LRP1 (UniProt Q07954): the log2 fold change in assay [3] is 0.125.

KIF21A (UniProt H0YI78): the log2 fold change was 0.128 in assay [4], 0.02 in assay [5] and 0.106 in assay [1].

METTL21A (UniProt Q8WXB1): the log2 fold change in assay [4] was 0.048; in assay [5] it was -0.069; in assay [1] it was -0.068; in assay [2], 0.

Turning to LGALS3BP (UniProt Q08380), the log2 fold change in assay [3] is 0.159; in assay [1] it was -0.152; in assay [2], -0.071.

Consider KRAS isoform 2 (UniProt P01116), for which the log2 fold change in assay [1] was -0.006.

Regarding MED25 isoform 3 (UniProt Q71SY5), the log2 fold change in assay [4] is -0.069; in assay [5], 0.026; in assay [1] it was 0.01; in assay [2], 0.052.

With LY6E (UniProt Q16553), the log2 fold change was -0.031 in assay [4], -0.046 in assay [5], -0.075 in assay [3] and -0.815 in assay [2].

Take MAPK7 (UniProt Q13164): in assay [2], the log2 fold change was 0.042.

The values are drawn from the supplement of paper PMC10849652.
